The list is not random: actives were taken first. Their share in the collection is about 2.8%.
Wnt act: Wnt/beta-catenin pathway activators, primary screen, cell-based, plate reader, single point; Wnt/beta-catenin reporter cell assay, activator; activation, % at 9.35 µM; 300,000 compounds, 1.2% hits; AID 743398, 2014; in the data active = activation above about 30%, passing the limit was not always enough; inconclusive = no clear call, values can overlap the other calls
MITF TRPM1 HTS: activators of MITF-driven TRPM1 promoter reporter, primary screen, cell-based, SK-MEL-5, luciferase, single point | SK-MEL-5 TRPM1-promoter luciferase, 24 h; % of positive control, neutral wells = 0 | activation, % at 12.5 µM | 300,000 compounds, 0.75% hits | AID 588334, 2011;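 active = mean activation of at least 80% with every replicate also reaching 80%; inconclusive = mean reaches 80% but some replicate falls short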
GAA850 FXN act: FXN promoter activators, primary screen, cell-based, luciferase luminescence, HEK293 lucGAA850; HEK293 lucGAA850 FXN promoter luciferase reporter, 24 h; percent of 10 µM SAHA response; activation, % at 6 µM; 360,000 compounds, 0.56% hits; AID 540364, 2011;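 active = activation above the average of all compounds screened plus 3 SD, cutoff fixed separately per campaign, cut at about 7.5% in these data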
esBAF inh: Bmi1 luciferase reporter increase in mESCs, primary screen, esBAF inhibitor project, mouse ES cells, Bmi1 luciferase knock-in, single point; 24 h; 100% = twice the neutral-well signal; reporter increase, % at 12.5 µM; 350,000 compounds, 2% hits; AID 602393, 2012; in the data active = activation above about 40%; inconclusive = no clear call, values can overlap the other calls;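 also: a rise in the Bmi1 reporter signal indicates esBAF inhibition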
Each line names hits and unclear results; the compound was inactive in the other large screens.

Cc1cc(=O)oc2cc(NC(=O)c3ccccc3Cl)ccc12	Wnt act inconclusive, MITF TRPM1 HTS 98 (no result: esBAF inh)
CC(=O)Nc1cccc(-c2nnc(-c3ccccc3)o2)c1	Wnt act 35, esBAF inh inconclusive (no result: MITF TRPM1 HTS)
Cc1ccc(-c2csc(-c3c[nH]c4ccccc34)n2)c(C)c1	none
Cc1cccc(C)c1OCc1cc(C(=O)N2CC3C[C@@H]4CC2C[C@H](C3)C4)no1	Wnt act 36, MITF TRPM1 HTS 115, esBAF inh 82
O=C1/C(=C\c2ccco2)CCC/C1=C\c1ccco1	GAA850 FXN act 13, esBAF inh 77 (no result: Wnt act)
CCOC(=O)c1sc(NC(=O)c2ccccc2OCC)nc1C	none (no result: esBAF inh)
Cc1ccc(NC(=O)c2cnn(-c3ccccc3)c2C)c(C)c1	Wnt act 45
c1ccc(-c2ccc(OCCCn3cncn3)cc2)cc1	Wnt act 35, esBAF inh 51
O=C(NCc1ccccn1)Nc1ccc2c(c1)OCO2	esBAF inh 51
C[C@@H]1CN([C@@H](C)CO)C(=O)c2cccc(NS(=O)(=O)c3cn(C)cn3)c2O[C@H]1CN(C)CC1CC1	none (no result: Wnt act, MITF TRPM1 HTS, GAA850 FXN act)
CC(=O)c1sc(Nc2nc3ccc(F)cc3s2)nc1C	Wnt act 67 (no result: esBAF inh)
CCCNC(=O)N1C[C@@H](O)COC[C@H]2O[C@H](CC(=O)N[C@@H]3CCN(Cc4ccccc4)C3)CC[C@@H]21	none (no result: Wnt act, MITF TRPM1 HTS, GAA850 FXN act)
O=C(CN1CCN(Cc2ccccc2Cl)C1=O)NCc1cccnc1	none
O=C(O)c1ccc(COc2ccc3ccccc3c2)o1	Wnt act 51 (no result: esBAF inh)
Nc1ccc(C#Cc2ccc3sc4ccccc4c(=O)c3c2)cc1	esBAF inh 43
C[C@@H]1CN([C@H](C)CO)C(=O)c2cc(-c3ccc(C#N)cc3)cnc2O[C@H]1CN(C)CC1CCCC1	none (no result: Wnt act, MITF TRPM1 HTS, GAA850 FXN act)
CCN(CC)Cc1c(O)ccc2c(=O)c(-c3ccc(Cl)cc3)coc12	none
Cc1cccc(S(=O)(=O)N[C@H]2CC[C@H](CCNC(=O)CCN3CCCCC3)O[C@@H]2CO)c1	none (no result: Wnt act, MITF TRPM1 HTS, GAA850 FXN act)
O=C1c2ccccc2S(=O)(=O)N1CC1CC(c2ccc(Cl)cc2)=NO1 (centres undefined)	Wnt act 46 (no result: esBAF inh)
COc1ccc(NC(=O)N2CCc3ccccc3C2)cc1OC	none
O=C(Nc1nccs1)c1ccc(-c2ccc([N+](=O)[O-])cc2)o1	esBAF inh 68.8
C=CCn1c(SCC(=O)NCC)nnc1-c1cc2c(s1)CCC(CC)C2 (centres undefined)	esBAF inh 45.9
CCCCn1nc2cc(C(=O)NCCc3cccs3)ccc2c1OCC	esBAF inh 41
Cc1ccc(OCC(=O)NCC(=O)Nc2ccc(F)cc2)c([N+](=O)[O-])n1	none
CSc1ccccc1NC(=O)c1ccc(Br)o1	esBAF inh 51.7
CCCN(C)C[C@@H]1OCCCC[C@@H](C)Oc2ccc(NS(C)(=O)=O)cc2C(=O)N([C@H](C)CO)C[C@H]1C	none (no result: Wnt act, MITF TRPM1 HTS, GAA850 FXN act)
CCn1nc(C)c(/C=N/NC(=O)c2ccoc2C)c1C	MITF TRPM1 HTS inconclusive (no result: Wnt act)
Cc1ccc(NC(=O)c2ccc3nc[nH]c3c2)cc1C	esBAF inh 88
CCCN(C)C[C@H]1OCCCC[C@H](C)Oc2ccc(NC(=O)C3CCCCC3)cc2C(=O)N([C@@H](C)CO)C[C@H]1C	none (no result: Wnt act, MITF TRPM1 HTS, GAA850 FXN act)
CCCCCn1nc(C)c(/C=N/NC(=O)c2ccoc2C)c1C	esBAF inh 62 (no result: Wnt act)
O=C(Nc1ccc2c(c1)OCO2)Nc1cnccn1	esBAF inh inconclusive (no result: Wnt act)
C[C@@H]1CCCCO[C@@H](CN(C)C(=O)Nc2cccc3ccccc23)[C@H](C)CN([C@@H](C)CO)C(=O)c2cc(NC(=O)C3CCCCC3)ccc2O1	none (no result: Wnt act, MITF TRPM1 HTS, GAA850 FXN act)
Cc1ccc(S(=O)(=O)N[C@@H]2CC[C@@H](CCn3cc(-c4ccccc4F)nn3)O[C@@H]2CO)cc1	none (no result: Wnt act, MITF TRPM1 HTS, GAA850 FXN act)
COc1cccc(/C=C/C(=C2\C(=O)N(c3ccccc3)N=C2C)c2ccc(Br)cc2)c1OC	Wnt act 33.1 (no result: MITF TRPM1 HTS)
Cc1cc(OCc2cc(C(=O)N(C)C3CCOC3)no2)cc(C)c1Cl (centres undefined)	Wnt act 35, esBAF inh 83
CO[C@H]1CN(C)C(=O)c2cc(NC(=O)Nc3c(C)noc3C)ccc2OC[C@H](C)N(CCC(F)(F)F)C[C@@H]1C	none (no result: Wnt act, MITF TRPM1 HTS, GAA850 FXN act)
O=[N+]([O-])c1ccc(-c2cn(-c3ccccc3)c(=S)[nH]2)cc1	Wnt act 49 (no result: esBAF inh)
Cc1ccc(C)n1-c1ccc(-c2ccn[nH]2)cc1	none
CC(C)C(=O)Nc1cccc(C(=O)Nc2nnc(C(C)C)s2)c1	MITF TRPM1 HTS 91 (no result: Wnt act)
Cn1ccc2cc(NC(=O)Nc3cccnc3)ccc21	esBAF inh 56
O=C(Oc1ccc2ccc(O)cc2c1)c1ccccc1Cl	esBAF inh 63 (no result: MITF TRPM1 HTS)
O=C(N[C@H]1CC[C@H](CC(=O)N2CCOCC2)O[C@@H]1CO)c1ccc2c(c1)OCO2	none (no result: Wnt act, MITF TRPM1 HTS, GAA850 FXN act)
Cc1cc(C)n2c(=O)c3ccc(Cl)cc3nc2c1C#N	none (no result: esBAF inh)
COc1ccc2c(n1)Sc1nc3ccccc3nc1N2	Wnt act 40.3
Nc1nc(SCc2ccccc2)[nH]c(=O)c1-c1ccccc1	esBAF inh 44.6
COCCNC(=O)C[C@H]1CC[C@@H]2[C@H](COc3ccc(NC(=O)C4CCCC4)cc3C(=O)N2C)O1	none (no result: Wnt act, MITF TRPM1 HTS, GAA850 FXN act)
N#Cc1cc(O)c(-n2nnc3ccccc32)cc1C#N	none
CSC1=C(C#N)C(c2ccccc2Cl)C2=C(N1)c1ccccc1C2=O (centres undefined)	none (no result: Wnt act, MITF TRPM1 HTS)
COC(=O)c1ccccc1NC(=O)c1sc(Cl)nc1C	none
COCC(=O)NC[C@H]1[C@H](c2ccc(C3=CCCC3)cc2)[C@H](CO)N1C(C)=O	none (no result: Wnt act, MITF TRPM1 HTS, GAA850 FXN act)
C[C@H](CO)N1C[C@H](C)[C@H](CN(C)C(=O)C2CCOCC2)Oc2ncc(-c3cccnc3)cc2C1=O	none (no result: Wnt act, MITF TRPM1 HTS, GAA850 FXN act)
CC(C)Nc1nc(Cl)nc(Nc2ccccc2)n1	esBAF inh 61
O=C(C[C@@H]1CC[C@H](NC(=O)c2ccccc2)[C@H](CO)O1)NCCc1ccncc1	none (no result: Wnt act, MITF TRPM1 HTS, GAA850 FXN act)
COc1cccc(NC(=O)CN(C)C(=O)c2ccc3c(c2)CC(c2ccccc2)OC3=O)c1 (centres undefined)	Wnt act 48
CCOC(=O)CON1C(=O)C(C)(C)N(OCC(=O)OCC)C(=O)C1(C)C	none (no result: Wnt act)
C[C@@H]1CCCCO[C@H](CN(C)Cc2ccccc2)[C@H](C)CN([C@@H](C)CO)C(=O)c2cc(NC(=O)Nc3ccc(F)cc3)ccc2O1	none (no result: Wnt act, MITF TRPM1 HTS, GAA850 FXN act)
COc1ccc(NC(=O)COc2ccc(Br)cc2)c(OC)c1	none
c1ccc(-c2c3ccccc3nc3[nH]c4ccccc4c23)cc1	none (no result: Wnt act)
O=C(N/N=C/c1ccc2c(c1)OCO2)c1ccc2c(c1)OCCO2	none (no result: esBAF inh)
COc1ccccc1C1=NOC(C)(c2sc(-c3ccc(Cl)cc3)nc2C)C1 (centres undefined)	esBAF inh 43
O=C(Nc1ccc(N2CCOCC2)c(Cl)c1)c1ccc(Cl)cc1	esBAF inh 45
C[C@H]1CN([C@@H](C)CO)C(=O)c2cc(C#Cc3ccc(F)cc3)cnc2O[C@H]1CN(C)Cc1ccccn1	none (no result: Wnt act, MITF TRPM1 HTS, GAA850 FXN act)
Cc1cc(C(=O)Nc2cccc3c2O[C@@H](CN(C)C(=O)Nc2ccc(C(F)(F)F)cc2)[C@H](C)CN([C@@H](C)CO)C3=O)n(C)n1	none (no result: Wnt act, MITF TRPM1 HTS, GAA850 FXN act)
COc1ccc(NC(=O)CN(C)S(=O)(=O)c2cccs2)cc1	esBAF inh 49
Cc1ccc(-c2cc3nc4c(c(=O)n3[nH]2)CCCC4)cc1	none
CCS(=O)(=O)NCC[C@@H]1CC[C@@H](NC(=O)Cc2ccccn2)[C@H](CO)O1	none (no result: Wnt act, MITF TRPM1 HTS, GAA850 FXN act)
Cc1cc(NCc2ccccc2)n2ncc(-c3ccccc3)c2n1	MITF TRPM1 HTS 104.5
